Reference: PubChem BioAssay (Tox21)
Active and inactive are the calls of the source. Calls follow the shape of the dose curve; as a rule, active = well fitted curve in the direction sought with a large enough effect in the repeat runs; inconclusive = weak or mixed curves; inactive = flat fitted curve, though single readings scatter.

Assay: qHTS assay to test for compound auto fluorescence at 535 nm (green) in HEK293 cells (AID 720680)
Conditions: green autofluorescence 485/535 nm; series mostly up to 91.3 µM

Row | Structure (SMILES) | outcome
1 | COC(=O)NC(=S)Nc1ccccc1NC(=S)NC(=O)OC | inactive
2 | CCCCCOC(=O)c1ccccc1C(=O)OCCCCC | inactive
3 | CC(C)OC(=O)Nc1ccccc1 | inactive
4 | C#CC(C)(C)NC(=O)c1cc(Cl)cc(Cl)c1 | inactive
5 | CC(C)C1(C)N=C(c2nc3ccccc3cc2C(=O)O)NC1=O (centres undefined) | inactive
6 | Clc1ccc(Cl)cc1 | inactive
7 | C=C(C)CCl | inactive
8 | CC(C)(Cl)Cl | inactive
9 | O=S(=O)(c1ccc(O)cc1)c1ccc(O)cc1 | inactive
10 | Oc1ccccc1Cl | inactive
11 | O=NN1CCCCCCC1 | inactive
12 | Cc1cc(-c2cc(C)c(N)c(C)c2)cc(C)c1N | inactive
13 | CN(C)N=O | inactive
14 | CCCC1COC(Cn2cncn2)(c2ccc(Cl)cc2Cl)O1 (centres undefined) | inactive
15 | BrCCBr | inactive
16 | Nc1ccc(Cc2ccc(N)cc2)cc1 | inactive
17 | CCCCCCCCCCCC#N | inactive
18 | COP(N)(=O)SC (centres undefined) | inactive
19 | CCC12COCN1COC2 | inactive

Row | Structure (SMILES) | outcome
20 | O=[N+]([O-])c1ccc([As](=O)(O)O)cc1 | inactive
21 | CC(C)(C)C(O)(CCc1ccc(Cl)cc1)Cn1cncn1 (centres undefined) | inactive
22 | O=C(O)c1ccccn1 | inactive
23 | Cn1cc(-c2ccccc2)c(=O)c(-c2cccc(C(F)(F)F)c2)c1 | inactive
24 | CC(NC(C)(C)C)C(=O)c1cccc(Cl)c1 (centres undefined) | inactive
25 | CN=C=S | inactive
26 | CCN(CC)c1ccccc1 | inactive
27 | c1cc2c3c(cccc3c1)CC2 | inactive
28 | CCC[N+](=O)[O-] | inactive
29 | CCOP(=S)(OCC)SCCSCC | inactive
30 | CCN(CC)CCO | inactive
31 | CCCN(CCC)N=O | inactive
32 | c1ccc(OP(Oc2ccccc2)Oc2ccccc2)cc1 | inactive
33 | c1ccc(-c2ccccc2)cc1 | inactive
34 | Nc1ccccc1C(=O)O | inactive
35 | CCOP(OCC)OCC | inactive
36 | ClCc1cccnc1 | inactive
37 | NCC(O)c1ccc(O)cc1 (centres undefined) | inactive

Assay: qHTS assay to test for compound auto fluorescence at 460 nm (blue) in HEK293 cell free culture (AID 720681)
Conditions: cell-free medium, autofluorescence 405/460 nm (blue); series mostly up to 91.3 µM
Procedure, shortened: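 Test compounds were pinned into cell-free culture medium (DMEM with 10% FBS) and fluorescence was read directly at Ex/Em 405/460 nm. Signals were expressed as fluorescence equivalents of triamterene, with DMSO vehicle as control.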

Row | Structure (SMILES) | outcome
38 | COC(=O)NC(=S)Nc1ccccc1NC(=S)NC(=O)OC | inactive
39 | CCCCCOC(=O)c1ccccc1C(=O)OCCCCC | inactive
40 | CC(C)OC(=O)Nc1ccccc1 | inactive
41 | C#CC(C)(C)NC(=O)c1cc(Cl)cc(Cl)c1 | inactive
42 | CC(C)C1(C)N=C(c2nc3ccccc3cc2C(=O)O)NC1=O (centres undefined) | inactive
43 | Clc1ccc(Cl)cc1 | inactive
44 | C=C(C)CCl | inactive
45 | CC(C)(Cl)Cl | inactive
46 | O=S(=O)(c1ccc(O)cc1)c1ccc(O)cc1 | inactive
47 | Oc1ccccc1Cl | inactive
48 | O=NN1CCCCCCC1 | inactive
49 | Cc1cc(-c2cc(C)c(N)c(C)c2)cc(C)c1N | inactive
50 | CN(C)N=O | inactive
51 | CCCC1COC(Cn2cncn2)(c2ccc(Cl)cc2Cl)O1 (centres undefined) | inactive
52 | BrCCBr | inactive
53 | Nc1ccc(Cc2ccc(N)cc2)cc1 | inactive
54 | CCCCCCCCCCCC#N | inactive
55 | COP(N)(=O)SC (centres undefined) | inactive
56 | CCC12COCN1COC2 | inactive

Row | Structure (SMILES) | outcome
57 | O=[N+]([O-])c1ccc([As](=O)(O)O)cc1 | inactive
58 | CC(C)(C)C(O)(CCc1ccc(Cl)cc1)Cn1cncn1 (centres undefined) | inactive
59 | O=C(O)c1ccccn1 | inactive
60 | Cn1cc(-c2ccccc2)c(=O)c(-c2cccc(C(F)(F)F)c2)c1 | inactive
61 | CC(NC(C)(C)C)C(=O)c1cccc(Cl)c1 (centres undefined) | inactive
62 | CN=C=S | inactive
63 | CCN(CC)c1ccccc1 | inactive
64 | c1cc2c3c(cccc3c1)CC2 | inactive
65 | CCC[N+](=O)[O-] | inactive
66 | CCOP(=S)(OCC)SCCSCC | inactive
67 | CCN(CC)CCO | inactive
68 | CCCN(CCC)N=O | inactive
69 | c1ccc(OP(Oc2ccccc2)Oc2ccccc2)cc1 | inactive
70 | c1ccc(-c2ccccc2)cc1 | inactive
71 | Nc1ccccc1C(=O)O | inactive
72 | CCOP(OCC)OCC | inactive
73 | ClCc1cccnc1 | inactive
74 | NCC(O)c1ccc(O)cc1 (centres undefined) | inactive
